From PubChem BioAssay AID743279 (National Center for Advancing Translational Sciences (NCATS), 2014) come the findings set out here.

The campaign covered roughly 360,000 compounds. About 17,000 (4.7%) were called active. Another 5% or so got no clear call; they are omitted. Many of the other results were omitted from the sample, so actives are more common in it than they were. A number with no mark means an inactive call. No stated cut-off is given here; in the data, active means activity change below about -50%; inconclusive means mostly about -30% to -49%; inactive means weaker than that.
On the % scale 0 is the no-effect control and ±100 the full control effect.

This test can be described thus: qHTS for Inhibitors of Inflammasome Signaling: IL-1-beta AlphaLISA Primary Screen. To be noted: THP-1 LPS/ATP IL-1B secretion, 16 h; at 57.5 µM, hits give low values. The method in brief: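 THP-1 cells pretreated 1 hr with compounds (up to 57.5 uM final), then stimulated with LPS (250 ng/mL final) plus ATP (1.25 mM final); secreted IL-1B measured by AlphaLISA after 16 hr, decreased signal indicating inhibition.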
In the case of `O=C(CCC1CCCN(C(=O)Cc2ccc(F)cc2)C1)N1CCN(c2ccccn2)CC1` (stereo not given), the activity change was -15.7%.

Take `O=C1CCN(CCc2ccccc2)CCN1CCOc1ccccc1`: the activity change was 23.9%.

Consider `COc1cccc2c1C(=O)c1c(O)c3c(c(O)c1C2=O)CC(O)(C(C)=NNC(=O)c1ccc(Cl)c(Cl)c1)CC3OC1CC(N)C(O)C(C)O1` (stereo not given), for which the activity change was -101% (active).

In the case of `CC1CCN(c2ccc3c(c2)S(=O)(=O)c2cc(C(=O)O)ccc2C3=O)CC1`, the activity change was 22%.

With `O=C(COc1ccc2ccccc2c1)N1CCN(C(=O)c2cccs2)CC1`, the activity change is -11.7%.

Regarding `CC(C)(C)Cc1c(C2CCCCC2)nc2ccc(Br)cn12`, the activity change is 28.2%.

Consider `Cn1ncc([N+](=O)[O-])c1C(=O)Nc1cc(Cl)ccc1Cl`, for which the activity change was -5.95%.

As for `CCc1nc2c(OCCc3cccc(OC)c3)cccn2c1N(C)C(=O)c1ccc(C)cc1`, the activity change is -7.64%.

With `CSCCC(NC(=O)C1CCC(C)CC1)C(=O)NCc1ccco1` (stereo not given), the activity change is -25.5%.

`CNC(=S)N/N=C/c1cn(Cc2ccc(C)cc2)c2ccccc12`: the activity change is -7.55%.

In the case of `C#CCN(C[C@@H]1[C@@H](OC(=O)NC2CC2)[C@@H](OC(=O)NC2CC2)Cn2c(=O)ccc(=O)n21)S(=O)(=O)c1ccc(C)cc1`, the activity change was -84.6% (active).

In the case of `CNc1nc(Nc2ccc(C)c(Cl)c2)nc(N)c1[N+](=O)[O-]`, the activity change was -21.8%.

On to `O=S1(=O)CC(N2CCN(c3ccccn3)CC2)CN1Cc1ccc(F)cc1` (stereo not given), for which the activity change was -7.1%.

For `CCN1CCN(C(=O)CSc2ccc(C)cc2)CC1`, the activity change was -5.59%.

Take `CC(C)C1C(=O)N(Cc2cn(CCC3OCCO3)nn2)CCS(=O)(=O)N1Cc1ccc(-c2ccccc2C(F)(F)F)cc1` (stereo not given): the activity change was -17.2%.

Take `Cc1nnc(NC(=O)C(c2ccccc2)c2ccccc2)s1`: the activity change is -5.78%.

For `COc1cc(C(=O)N(C)Cc2cccc(OC)c2OC)ccc1OCC(=O)Nc1cccc(C(F)(F)F)c1`, the activity change is -57.3% (active).

As for `COc1ccc(NC(=O)CCCOc2ccc(C(C)=O)cc2)cc1S(=O)(=O)N1CCCCC1`, the activity change was 5.4%.

As to `Cc1nc2nc(SCC(=O)NCc3ccco3)nn2c(C)c1Cc1ccccc1`, the activity change was -78.8% (active).

Regarding `COc1cc(/C=C/C(=O)OCC(=O)c2ccccc2)cc(OC)c1OC`, the activity change was 18.6%.

`O=C(Nc1ccc(N2CCCCC2)cc1)c1cc(S(=O)(=O)N2CCOCC2)ccc1F`: the activity change is -27.8%.

`CCc1nc(C)cn1S(=O)(=O)c1cc([N+](=O)[O-])ccc1Cl`: the activity change is -82.5% (active).

Regarding `COC(=O)c1c(C)oc(C)c1S(=O)(=O)Nc1ccc(C(C)C)cc1`, the activity change is 5.75%.

With `CN(C)c1ccc(/C=N/Nc2cc(N3CCOCC3)nc(N3CCOCC3)n2)cc1`, the activity change is -1.5%.

For `CCn1c(/C=C/c2ccc([N+](=O)[O-])o2)nc2ccccc2c1=O`, the activity change is -95.2% (active).

Consider `COC(=O)C1=CN(c2c(C)cc(C)cc2C)C(N)=C(C#N)C1c1cccc(F)c1` (stereo not given), for which the activity change is -11.3%.

Regarding `COc1cc(NC(=O)c2cc(-c3ccc(F)cc3OC(C)C)n[nH]2)cc(OC)c1OC`, the activity change was -6.74%.

Regarding `CC1=CC(=NNS(=O)(=O)c2ccc([N+](=O)[O-])cc2)CC(C)(C)C1`, the activity change is 8.3%.

For the molecule `FC(F)Oc1ccccc1NC(=S)Nc1cccc(Cl)c1Cl`, the activity change is 23.7%.

In the case of `C[C@@H]1C(c2ccc(F)cc2)=NN(c2ccc(Br)cc2)[C@H]1C(=O)N1CCOC1=O`, the activity change is -54.4% (active).

`COc1ccc(-c2cc(NC=O)c3ncc(-c4cc(OC)c(OC)c(OC)c4)n3c2)c(OC)c1`: the activity change was 39.1%.

As to `CC1(C)C(=O)CCC2(C)C1=CCC1C2C(=O)CC2(C)C1CCC2(O)C(=O)CO` (stereo not given), the activity change is 15.3%.

As to `Cc1nn(-c2ccccc2)nc1C(=O)OCC(=O)N1CCCCC1C` (stereo not given), the activity change is 12%.

Turning to `C=CCC[C@@H](Cc1ccc(F)cc1)C(=O)OC[C@@H](C)NC(=O)[C@H](CC=C)CC(=O)N(CCO)Cc1ccccc1`, the activity change is -24.1%.

`O=C(Nc1ccc(F)c([N+](=O)[O-])c1)C1CC(=O)N(Cc2ccccc2)C1` (stereo not given): the activity change was -91% (active).

In the case of `Cc1ccc(O)c(CNc2nc3ccccc3n2C)c1`, the activity change was -11.8%.

For the molecule `COc1cc2ccccc2cc1C(=O)N(CCN(C)C)c1nc2c(F)cccc2s1`, the activity change is 14.7%.

As to `CC(NCc1nc2ccccc2n1C)C12CC3CC(CC(C3)C1)C2` (stereo not given), the activity change is -94.3% (active).

As to `CCCCn1c(CN2CCN(CCO)CC2)nc2ccccc21`, the activity change is 44.1%.

Turning to `CSc1ncnc2c1ncn2CCCNCC(C)c1ccccc1` (stereo not given), the activity change was 17.6%.

With `O=C(Nc1cccc(C(=O)O)c1)/C(=C\c1ccccc1)NC(=O)c1ccc(Br)o1`, the activity change was -24.2%.

For the molecule `COc1ccc(C)cc1S(=O)(=O)N1CCN(S(=O)(=O)c2cc(C(=O)O)ccc2C)CC1`, the activity change was 34.7%.

Turning to `Cc1nc2ccccn2c(=O)c1NC(=O)c1ccc(Br)o1`, the activity change is 9.2%.

Regarding `Cc1ccc(Nc2cc(C)nc3c(C)ccc([N+](=O)[O-])c23)cc1`, the activity change is -61.1% (active).

`O=C(NCC(O)c1ccc([N+](=O)[O-])cc1)C1CCCCC1` (stereo not given): the activity change was -13.9%.

For `Cc1cn([C@H]2C[C@H](O)[C@@H](CNC(=O)[C@H](N)Cc3cccnc3)O2)c(=O)[nH]c1=O`, the activity change was 11.3%.

Consider `O=C(NCCOc1ccccc1Cl)C(=O)Nc1ccccc1`, for which the activity change entry is “inactive”.

Turning to `O=C(OCc1nnc(-c2ccccc2)o1)c1cc(=O)[nH]c2ccccc12`, the activity change was -11.8%.

As to `O=C(N[C@H]1CC[C@H](CC(=O)N2CCCCC2)O[C@@H]1CO)c1cccc(F)c1`, the activity change is 34.1%.

On to `Oc1ccc(-c2nnc(Nc3ccccc3)c3ccccc23)cc1`, for which the activity change is 13.6%.

For the molecule `COC(=O)c1c(NC(=O)COc2ccc(Cl)cc2Cl)sc2c1CC(C)(C)NC2(C)C`, the activity change was -99.6% (active).

For the molecule `C=CCNc1scc(-c2ccccc2)[n+]1CC=C`, the activity change is -19.1%.

As for `O=C(Nc1ccccc1)Nc1ccccc1C(=O)NCc1ccco1`, the activity change is -56.9% (active).

For `COc1ccc(C(C)(C)C)cc1NC(=O)CN(C)C1=NS(=O)(=O)c2ccccc21`, the activity change is 10.7%.

On to `COc1ccc(CNC(=O)COC(=O)c2sccc2C)cc1OC`, for which the activity change is 12.1%.

In the case of `O=C(NCC(=O)N1CCCC(C(F)(F)F)C1)c1ccccc1F` (stereo not given), the activity change is 6.36%.

For `Nc1scc(-c2ccncc2)c1Cl`, the activity change was -0.276%.

With `CCN(CC)C(=O)C1=C(C)N(Cc2ccc(F)cc2)C(=O)C(CC(=O)NC2CCCC2)C1` (stereo not given), the activity change was 3.15%.

In the case of `Cc1cc(C)c2c(NC(=O)C3CC3)nn(C)c2n1`, the activity change is -2.02%.

With `COc1ccc(C(=O)C2CCCN(Cc3cccn3-c3ccccn3)C2)c(C)c1` (stereo not given), the activity change was -99.7% (active).

As to `COc1ccc(N2C(=O)CC(N3CCC(C(N)=O)CC3)C2=O)cc1` (stereo not given), the activity change is -4%.

As to `O=C(NCCc1ccccn1)c1cc(C(=O)C2CCCCC2)c[nH]1`, the activity change was 3.93%.

On to `O=C(CSCc1ccc(Br)cc1)Nc1ccc(S(=O)(=O)N2CCCCCC2)cc1`, for which the activity change was 23.8%.

Turning to `Cc1ccc(OCC(=O)Nc2ccc(N3CCN(C(=O)c4ccco4)CC3)cc2)c(C)c1`, the activity change was -61.6% (active).

`COC(=O)C1(C(=O)OC)C[C@H](c2ccccc2)N(Cc2ccccc2OC)[C@@H]1c1ccccc1`: the activity change is 12.2%.

Consider `O=C1/C(=C\c2cccnc2)CN(Cc2ccccc2)C/C1=C\c1cccnc1`, for which the activity change was -107% (active).

Consider `CCCCc1ccc(NC(=O)CN2C(=O)NC(Cc3ccccc3)C2=O)cc1` (stereo not given), for which the activity change was -1.39%.

For the molecule `Cc1cc2c3ccccc3[nH]c(=O)n2n1`, the activity change is -25.1%.

In the case of `O=C(N/N=C\c1ccc(Br)cc1)c1ccc(Cn2cccn2)o1`, the activity change is -3.71%.

Turning to `COc1cccc(CNC(=O)[C@@H]2CCCN2C(=O)[C@@H]2CCCN2C(=O)c2ccccc2)c1`, the activity change was 0%.

Turning to `NC(=O)c1ncn([C@@H]2O[C@H](CNCc3cnc(N4CCOCC4)s3)[C@@H](O)[C@H]2O)n1`, the activity change was 17.3%.

For `CCOC(=O)/C(=C\c1ccc([N+](=O)[O-])cc1)C(=O)c1cc(C(C)=O)c(Nc2ccccc2)s1`, the activity change was -116% (active).

As for `O=C(Nc1ccc(C(=O)N2CCOCC2)cc1)Nc1cccc(C(F)(F)F)c1`, the activity change was -10.3%.

Regarding `c1ccc(CN2CCC(N=C3NN=C(c4ccc5c(c4)OCCO5)CS3)CC2)cc1`, the activity change was -81.5% (active).

With `C=CC(=O)Nc1ccc(Nc2ccnc(Nc3ccc(N4CCN(C)CC4)cc3)n2)cc1`, the activity change is -83.2% (active).

As to `O=C1/C(=C\c2ccc([N+](=O)[O-])cc2)CS(=O)(=O)C/C1=C/c1ccc([N+](=O)[O-])cc1`, the activity change is -99.9% (active).

As to `Cc1ccc(CN2CC(N3CCC(Cc4ccccc4)CC3)CS2(=O)=O)cc1` (stereo not given), the activity change is -19.7%.

As to `CCN(C(=O)COC(=O)c1cc(NS(=O)(=O)c2ccc(Cl)c([N+](=O)[O-])c2)ccc1O)C1CCCCC1`, the activity change was -98.5% (active).

`CC12CCC(=O)N1C(C(=O)Nc1ccc(F)c(F)c1F)CS2` (stereo not given): the activity change was 6.07%.

Turning to `CC(C)OCC(O)CN1CCN(C(c2ccccc2)c2ccccc2)CC1` (stereo not given), the activity change is -6.29%.

Consider `Cc1ccc(-c2c(C)n([O-])c3c([n+]2=O)CCC3)cc1`, for which the activity change was 12.3%.

Consider `NC(=O)c1ccc(NC(=O)COC(=O)c2ccc([N+](=O)[O-])cc2)cc1`, for which the activity change is 3.51%.

For the molecule `COc1ccc(N2CCN(C3CCCCC3NS(=O)(=O)c3ccccc3)CC2)cc1` (stereo not given), the activity change is -0.438%.

Take `COc1ccccc1NC(=O)C[n+]1ccccc1`: the activity change is 33.7%.

`CC1=C(N2CCN(c3ncccn3)CC2)CCC1=O`: the activity change is 8.92%.

Turning to `O=C(NNc1cc(Cl)ccc1Cl)c1cccnc1Cl`, the activity change was -6.39%.

With `CCc1nc(C)cn1S(=O)(=O)c1cc(OC)c(C)cc1C`, the activity change was 30.3%.

Consider `Cc1cccc(C)c1NC(=O)C(c1cccc(F)c1)N1CCN(C)CC1` (stereo not given), for which the activity change is -18.5%.

Regarding `Cc1cccc(C(=O)NC(=S)N(C)C2CCCCC2)c1`, the activity change is -1.28%.

As for `COc1ccc(CNC(=O)C2(CC3CC(c4ccccc4)=NO3)CCN(C(=O)c3cccc(O)c3)CC2)cc1` (stereo not given), the activity change was -61.2% (active).

For the molecule `COc1cc(CNc2ncnc3c2ncn3[C@H]2CN(Cc3cccs3)C[C@@H](CO)O2)cc(OC)c1OC`, the activity change was 0.705%.

In the case of `O=S(=O)(c1ccc(F)cc1)N1CCN=C1SCc1cccc(F)c1`, the activity change is 12.9%.

With `O=C(CC(c1ccccc1)c1ccccc1)NCC(O)c1ccc([N+](=O)[O-])cc1` (stereo not given), the activity change was -69.4% (active).

Take `Cc1ccc2c(c1)C(c1ccccc1)N(C(=O)c1ccc(F)cc1)CC(=O)N2` (stereo not given): the activity change is 22.3%.

For `COC(=O)c1ccc2nc(-c3cccc(Br)c3)c(Cc3ccccc3C(F)(F)F)n2c1`, the activity change was 0%.
